Results as given in article PMC5540273 (PLoS ONE, 2017).

What was measured:
Settings in all cases: concentration: 1 μM, replicates: in singlicate; n = 1
PIK3CG = tested on: PIK3CG
PIK4CB = tested on: T1, PIK4CB
T1 construct: gene PI4KB

PIKFYVE = tested on: PIKFYVE
PIM1 = tested on: PIM1
PIM2 = tested on: PIM2
PIM3 = tested on: PIM3
PIP5K1A = tested on: PIP5K1A
PIP5K1C = tested on: PIP5K1C
PIP5K2B = tested on: PIP5K2B
PIP5K2C = tested on: T2, PIP5K2C
T2 construct: gene PIP4K2C

PKAC-alpha = tested on: T3, PKAC-alpha
T3 construct: gene PRKACA

PKAC-beta = tested on: T4, PKAC-beta
T4 construct: gene PRKACB

PKMYT1 = tested on: PKMYT1
PKN1 = tested on: PKN1
PKN2 = tested on: PKN2
PLK1 = tested on: PLK1
PLK2 = tested on: PLK2
PLK3 = tested on: PLK3
PLK4 = tested on: PLK4
PRKCD = tested on: PRKCD
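Also: KINOMEscan kinase panel screen.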

Row | SMILES | %Inh (PIK3CG) [%] | %Inh (PIK4CB) [%] | %Inh (PIKFYVE) [%] | %Inh (PIM1) [%] | %Inh (PIM2) [%] | %Inh (PIM3) [%] | %Inh (PIP5K1A) [%] | %Inh (PIP5K1C) [%] | %Inh (PIP5K2B) [%] | %Inh (PIP5K2C) [%] | %Inh (PKAC-alpha) [%] | %Inh (PKAC-beta) [%] | %Inh (PKMYT1) [%] | %Inh (PKN1) [%] | %Inh (PKN2) [%] | %Inh (PLK1) [%] | %Inh (PLK2) [%] | %Inh (PLK3) [%] | %Inh (PLK4) [%] | %Inh (PRKCD) [%]
1 | Nc1nc(N)c2nc(-c3ccccc3)[nH]c2n1 [SKF-12778] | 8 | 19 | 12 | 0 | 5 | 0 | 0 | 47 | 8 | 35 | 7 | 9 | 2 | 43 | 23 | 0 | 0 | 0 | 0 | 11
2 | Cn1c(=O)c(F)c(Nc2ccc(I)cc2F)c2c(=O)n(OC[C@H](O)CO)cnc21 | 0 | 0 | 6 | 5 | 13 | 0 | 11 | 22 | 9 | 12 | 10 | 35 | 0 | 0 | 0 | 14 | 0 | 0 | 4 | 4
3 | Nc1ncnc2c1ncn2-c1ccc(Cl)cc1 [AH2635] | 47 | 0 | 0 | 0 | 0 | 0 | 17 | 57 | 10 | 23 | 0 | 0 | 0 | 0 | 0 | 0 | 0 | 0 | 0 | 3
4 | Cl.c1ccc(Cn2cnc3cc(Nc4ncnc5ccccc45)ccc32)cc1 [GW272142] | 0 | 0 | 6 | 0 | 0 | 0 | 0 | 38 | 0 | 17 | 0 | 0 | 0 | 0 | 0 | 0 | 0 | 0 | 0 | 0
5 | Cl.NS(=O)(=O)c1cccc(Nc2cc(-c3ccc(F)cc3)n[nH]2)c1 [GW824645] | 0 | 26 | 0 | 0 | 8 | 0 | 3 | 59 | 0 | 0 | 7 | 0 | 0 | 0 | 0 | 0 | 20 | 23 | 10 | 5
6 | CCc1ccc(-c2ccc3c(c2)-c2nn(C)cc2S(=O)(=O)N3C)cc1 | 0 | 0 | 16 | 0 | 12 | 0 | 0 | 35 | 0 | 9 | 0 | 0 | 0 | 0 | 0 | 8 | 0 | 56 | 0 | 14
7 | COc1cc2nccc(Nc3cccc(Oc4ccccc4)c3)c2cc1OC.Cl [GW284543] | 0 | 0 | 29 | 0 | 0 | 0 | 0 | 48 | 18 | 8 | 0 | 10 | 0 | 0 | 0 | 0 | 0 | 0 | 0 | 5
8 | CN1C(=O)C(Nc2cc(Cl)c(O)c(Cl)c2)=C(c2ccc(Cl)cc2)C1=O [SB-404321] | 10 | 36 | 24 | 0 | 0 | 0 | 0 | 27 | 0 | 30 | 0 | 0 | 0 | 0 | 0 | 0 | 0 | 0 | 0 | 0
9 | O=C(Nc1ccc2c(c1)OCO2)NC1CCN(c2ccnc(NCc3ccc(F)cc3)n2)CC1 [GSK1379859] | 0 | 2 | 0 | 8 | 0 | 0 | 0 | 19 | 2 | 0 | 12 | 0 | 0 | 0 | 0 | 0 | 0 | 0 | 9 | 7
10 | Nc1n[nH]c2nnc(-c3ccccc3)c(-c3ccccc3)c12 [GW554060] | 0 | 0 | 12 | 0 | 0 | 0 | 11 | 47 | 14 | 14 | 0 | 16 | 0 | 20 | 3 | 8 | 0 | 0 | 0 | 3
